{
  "source": "paper PMC11006913",
  "experiment_in_all_cases": "PBM; 200 nM protein, PBS",
  "conditions_in_all_cases": "dsDNA, one strand shown",
  "key": {"[1]": {"biological_target": "CRX (Homo sapiens, UniProt O43186 26-111)", "sequence (O43186 26-111)": "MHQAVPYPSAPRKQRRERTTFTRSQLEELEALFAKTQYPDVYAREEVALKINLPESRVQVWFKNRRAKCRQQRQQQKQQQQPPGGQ"}, "[2]": {"biological_target": "HOXC9 (Homo sapiens, UniProt P31274 178-260, K195R)", "sequence (P31274 178-260 K195R)": "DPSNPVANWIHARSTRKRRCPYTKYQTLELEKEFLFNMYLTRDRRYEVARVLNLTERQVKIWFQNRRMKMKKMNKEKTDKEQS"}, "[3]": {"biological_target": "T1, NKX2-6 (Homo sapiens, UniProt A6NCS4 118-204, R150C)", "T1 sequence": "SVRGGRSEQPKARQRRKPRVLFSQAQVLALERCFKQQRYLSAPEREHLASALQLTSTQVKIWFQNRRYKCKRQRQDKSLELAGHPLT"}, "[4]": {"biological_target": "CRX (Homo sapiens, UniProt O43186 26-111, E42D)", "sequence (O43186 26-111 E42D)": "as the sequence (O43186 26-111) above, with E17D counted along it"}, "[5]": {"biological_target": "HOXC9 (Homo sapiens, UniProt P31274 178-260)", "sequence (P31274 178-260)": "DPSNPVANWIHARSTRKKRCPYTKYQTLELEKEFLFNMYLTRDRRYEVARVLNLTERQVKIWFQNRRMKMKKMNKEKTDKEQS"}, "[6]": {"biological_target": "PITX2 (Homo sapiens, UniProt Q99697 72-157)"}, "[7]": {"biological_target": "HOXC9 (Homo sapiens, UniProt P31274 178-260, R193K)", "sequence (P31274 178-260 R193K)": "as the sequence (P31274 178-260) above, with R16K counted along it"}, "[8]": {"biological_target": "HOXC9 (Homo sapiens, UniProt P31274 178-260, R222W)", "sequence (P31274 178-260 R222W)": "as the sequence (P31274 178-260) above, with R45W counted along it"}, "[9]": {"biological_target": "CRX (Homo sapiens, UniProt O43186 26-111, R41L)", "sequence (O43186 26-111 R41L)": "as the sequence (O43186 26-111) above, with R16L counted along it"}, "[10]": {"biological_target": "T2, VENTX (Homo sapiens, UniProt O95231 78-163, R121Q)", "T2 sequence": "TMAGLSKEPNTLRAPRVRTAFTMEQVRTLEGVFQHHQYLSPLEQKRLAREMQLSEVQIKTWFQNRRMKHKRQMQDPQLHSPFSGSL"}, "[11]": {"biological_target": "T3, VENTX (Homo sapiens, UniProt O95231 78-163)", "T3 sequence": "T2 sequence with Q44R"}, "[12]": {"biological_target": "T4, VENTX (Homo sapiens, UniProt O95231 78-163, Y115F)", "T4 sequence": "T2 sequence with Y38F, Q44R"}, "[13]": {"biological_target": "T5, SIX6 (Homo sapiens, UniProt O95475 114-200, L167I)", "T5 sequence": "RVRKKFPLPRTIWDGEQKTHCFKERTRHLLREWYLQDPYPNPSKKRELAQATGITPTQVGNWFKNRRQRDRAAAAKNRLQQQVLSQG"}, "[14]": {"biological_target": "T6, SIX6 (Homo sapiens, UniProt O95475 114-200, L143V)", "T6 sequence": "T5 sequence with L30V, I54L"}, "[15]": {"biological_target": "HOXC10 (Homo sapiens, UniProt Q9NYD6 254-340)", "sequence (Q9NYD6 254-340)": "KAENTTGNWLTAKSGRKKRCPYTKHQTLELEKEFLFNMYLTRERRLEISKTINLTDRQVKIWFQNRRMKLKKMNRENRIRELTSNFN"}, "[16]": {"biological_target": "T7, SIX6 (Homo sapiens, UniProt O95475 114-200, H141N)", "T7 sequence": "T5 sequence with H28N, I54L"}, "[17]": {"biological_target": "T8, SIX6 (Homo sapiens, UniProt O95475 114-200, T165P)", "T8 sequence": "T5 sequence with T52P, I54L"}, "[18]": {"biological_target": "T9, SIX6 (Homo sapiens, UniProt O95475 114-200, L167M)", "T9 sequence": "T5 sequence with I54M"}, "[19]": {"biological_target": "T10, SIX6 (Homo sapiens, UniProt O95475 114-200, L143M)", "T10 sequence": "T5 sequence with L30M, I54L"}, "[20]": {"biological_target": "T11, SIX6 (Homo sapiens, UniProt O95475 114-200, L143I)", "T11 sequence": "T5 sequence with L30I, I54L"}, "[21]": {"biological_target": "T12, SIX6 (Homo sapiens, UniProt O95475 114-200, T165G)", "T12 sequence": "T5 sequence with T52G, I54L"}, "[22]": {"biological_target": "T13, SIX6 (Homo sapiens, UniProt O95475 114-200, T139Q)", "T13 sequence": "T5 sequence with T26Q, I54L"}, "[23]": {"biological_target": "MSX2 (Homo sapiens, UniProt P35548 130-214, R199I)", "sequence (P35548 130-214 R199I)": "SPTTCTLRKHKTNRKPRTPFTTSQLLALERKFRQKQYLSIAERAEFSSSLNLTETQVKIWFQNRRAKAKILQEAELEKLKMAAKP"}, "[24]": {"biological_target": "T14, SIX6 (Homo sapiens, UniProt O95475 114-200, T165A)", "T14 sequence": "T5 sequence with T52A, I54L"}, "[25]": {"biological_target": "HOXC10 (Homo sapiens, UniProt Q9NYD6 254-340, K271E)", "sequence (Q9NYD6 254-340 K271E)": "as the sequence (Q9NYD6 254-340) above, with K18E counted along it"}, "[26]": {"biological_target": "MSX2 (Homo sapiens, UniProt P35548 130-214)", "sequence (P35548 130-214)": "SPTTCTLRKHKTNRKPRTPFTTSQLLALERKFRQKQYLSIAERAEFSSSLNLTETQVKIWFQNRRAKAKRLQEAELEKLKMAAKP"}, "[27]": {"biological_target": "T15, SIX6 (Homo sapiens, UniProt O95475 114-200, L167V)", "T15 sequence": "T5 sequence with I54V"}, "[28]": {"biological_target": "T16, SIX6 (Homo sapiens, UniProt O95475 114-200)", "T16 sequence": "T5 sequence with I54L"}, "[29]": {"biological_target": "T17, SIX6 (Homo sapiens, UniProt O95475 114-200, T165I)", "T17 sequence": "T5 sequence with T52I, I54L"}, "[30]": {"biological_target": "MSX2 (Homo sapiens, UniProt P35548 130-214, F161Y)", "sequence (P35548 130-214 F161Y)": "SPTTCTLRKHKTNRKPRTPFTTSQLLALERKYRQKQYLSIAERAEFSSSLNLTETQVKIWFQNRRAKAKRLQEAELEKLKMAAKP"}},
  "note": "Residue numbers refer to the chain shown, from its start.",
  "data": [
    {"sequence": "GGGGACCC", "values": [
      {"measurement": "binding signal", "setting": "[1]", "value": "8.16 upbm affinity estimate (log intensity, higher = more binding, comparable within an allelic series)"},
      {"measurement": "binding signal", "setting": "[2]", "value": "9.36 upbm affinity estimate (log intensity, higher = more binding, comparable within an allelic series)"},
      {"measurement": "binding signal", "setting": "[3]", "value": "9.43 upbm affinity estimate (log intensity, higher = more binding, comparable within an allelic series)"},
      {"measurement": "binding signal", "setting": "[4]", "value": "8.31 upbm affinity estimate (log intensity, higher = more binding, comparable within an allelic series)"},
      {"measurement": "binding signal", "setting": "[5]", "value": "9.5 upbm affinity estimate (log intensity, higher = more binding, comparable within an allelic series)"},
      {"measurement": "binding signal", "setting": "[6]", "value": "7.78 upbm affinity estimate (log intensity, higher = more binding, comparable within an allelic series)"},
      {"measurement": "binding signal", "setting": "[7]", "value": "9.41 upbm affinity estimate (log intensity, higher = more binding, comparable within an allelic series)"},
      {"measurement": "binding signal", "setting": "[8]", "value": "9.52 upbm affinity estimate (log intensity, higher = more binding, comparable within an allelic series)"},
      {"measurement": "binding signal", "setting": "[9]", "value": "8.26 upbm affinity estimate (log intensity, higher = more binding, comparable within an allelic series)"}
    ]},
    {"sequence": "CTGGGGCA", "values": [
      {"measurement": "binding signal", "setting": "[1]", "value": "8.18 upbm affinity estimate (log intensity, higher = more binding, comparable within an allelic series)"},
      {"measurement": "binding signal", "setting": "[10]", "value": "8.13 upbm affinity estimate (log intensity, higher = more binding, comparable within an allelic series)"},
      {"measurement": "binding signal", "setting": "[11]", "value": "8.21 upbm affinity estimate (log intensity, higher = more binding, comparable within an allelic series)"},
      {"measurement": "binding signal", "setting": "[12]", "value": "8.17 upbm affinity estimate (log intensity, higher = more binding, comparable within an allelic series)"},
      {"measurement": "binding signal", "setting": "[4]", "value": "8.24 upbm affinity estimate (log intensity, higher = more binding, comparable within an allelic series)"},
      {"measurement": "binding signal", "setting": "[9]", "value": "8.28 upbm affinity estimate (log intensity, higher = more binding, comparable within an allelic series)"}
    ]},
    {"sequence": "ATTATCTC", "values": [
      {"measurement": "binding signal", "setting": "[1]", "value": "11.7 upbm affinity estimate (log intensity, higher = more binding, comparable within an allelic series)"},
      {"measurement": "binding signal", "setting": "[2]", "value": "11.4 upbm affinity estimate (log intensity, higher = more binding, comparable within an allelic series)"},
      {"measurement": "binding signal", "setting": "[4]", "value": "11.5 upbm affinity estimate (log intensity, higher = more binding, comparable within an allelic series)"},
      {"measurement": "binding signal", "setting": "[5]", "value": "11.4 upbm affinity estimate (log intensity, higher = more binding, comparable within an allelic series)"},
      {"measurement": "binding signal", "setting": "[7]", "value": "11.4 upbm affinity estimate (log intensity, higher = more binding, comparable within an allelic series)"},
      {"measurement": "binding signal", "setting": "[9]", "value": "11.5 upbm affinity estimate (log intensity, higher = more binding, comparable within an allelic series)"}
    ]},
    {"sequence": "CCCCTGGA", "values": [
      {"measurement": "binding signal", "setting": "[1]", "value": "8.32 upbm affinity estimate (log intensity, higher = more binding, comparable within an allelic series)"},
      {"measurement": "binding signal", "setting": "[10]", "value": "7.92 upbm affinity estimate (log intensity, higher = more binding, comparable within an allelic series)"},
      {"measurement": "binding signal", "setting": "[11]", "value": "7.83 upbm affinity estimate (log intensity, higher = more binding, comparable within an allelic series)"},
      {"measurement": "binding signal", "setting": "[12]", "value": "8.01 upbm affinity estimate (log intensity, higher = more binding, comparable within an allelic series)"},
      {"measurement": "binding signal", "setting": "[4]", "value": "8.46 upbm affinity estimate (log intensity, higher = more binding, comparable within an allelic series)"},
      {"measurement": "binding signal", "setting": "[9]", "value": "8.4 upbm affinity estimate (log intensity, higher = more binding, comparable within an allelic series)"}
    ]},
    {"sequence": "CTGCTGGC", "values": [
      {"measurement": "binding signal", "setting": "[1]", "value": "8.31 upbm affinity estimate (log intensity, higher = more binding, comparable within an allelic series)"},
      {"measurement": "binding signal", "setting": "[10]", "value": "7.75 upbm affinity estimate (log intensity, higher = more binding, comparable within an allelic series)"},
      {"measurement": "binding signal", "setting": "[13]", "value": "8.86 upbm affinity estimate (log intensity, higher = more binding, comparable within an allelic series)"},
      {"measurement": "binding signal", "setting": "[11]", "value": "7.86 upbm affinity estimate (log intensity, higher = more binding, comparable within an allelic series)"},
      {"measurement": "binding signal", "setting": "[14]", "value": "8.74 upbm affinity estimate (log intensity, higher = more binding, comparable within an allelic series)"},
      {"measurement": "binding signal", "setting": "[15]", "value": "9.92 upbm affinity estimate (log intensity, higher = more binding, comparable within an allelic series)"},
      {"measurement": "binding signal", "setting": "[16]", "value": "8.87 upbm affinity estimate (log intensity, higher = more binding, comparable within an allelic series)"},
      {"measurement": "binding signal", "setting": "[17]", "value": "8.81 upbm affinity estimate (log intensity, higher = more binding, comparable within an allelic series)"},
      {"measurement": "binding signal", "setting": "[12]", "value": "7.71 upbm affinity estimate (log intensity, higher = more binding, comparable within an allelic series)"},
      {"measurement": "binding signal", "setting": "[18]", "value": "8.92 upbm affinity estimate (log intensity, higher = more binding, comparable within an allelic series)"},
      {"measurement": "binding signal", "setting": "[19]", "value": "8.85 upbm affinity estimate (log intensity, higher = more binding, comparable within an allelic series)"},
      {"measurement": "binding signal", "setting": "[20]", "value": "8.83 upbm affinity estimate (log intensity, higher = more binding, comparable within an allelic series)"},
      {"measurement": "binding signal", "setting": "[21]", "value": "8.91 upbm affinity estimate (log intensity, higher = more binding, comparable within an allelic series)"},
      {"measurement": "binding signal", "setting": "[22]", "value": "8.84 upbm affinity estimate (log intensity, higher = more binding, comparable within an allelic series)"},
      {"measurement": "binding signal", "setting": "[4]", "value": "8.3 upbm affinity estimate (log intensity, higher = more binding, comparable within an allelic series)"},
      {"measurement": "binding signal", "setting": "[23]", "value": "9.25 upbm affinity estimate (log intensity, higher = more binding, comparable within an allelic series)"},
      {"measurement": "binding signal", "setting": "[24]", "value": "8.81 upbm affinity estimate (log intensity, higher = more binding, comparable within an allelic series)"},
      {"measurement": "binding signal", "setting": "[25]", "value": "9.97 upbm affinity estimate (log intensity, higher = more binding, comparable within an allelic series)"},
      {"measurement": "binding signal", "setting": "[26]", "value": "9.22 upbm affinity estimate (log intensity, higher = more binding, comparable within an allelic series)"},
      {"measurement": "binding signal", "setting": "[27]", "value": "8.93 upbm affinity estimate (log intensity, higher = more binding, comparable within an allelic series)"},
      {"measurement": "binding signal", "setting": "[28]", "value": "8.83 upbm affinity estimate (log intensity, higher = more binding, comparable within an allelic series)"},
      {"measurement": "binding signal", "setting": "[29]", "value": "8.82 upbm affinity estimate (log intensity, higher = more binding, comparable within an allelic series)"},
      {"measurement": "binding signal", "setting": "[30]", "value": "9.31 upbm affinity estimate (log intensity, higher = more binding, comparable within an allelic series)"},
      {"measurement": "binding signal", "setting": "[9]", "value": "8.2 upbm affinity estimate (log intensity, higher = more binding, comparable within an allelic series)"}
    ]}
  ]
}
